Out of some 310,000 compounds screened, about 3,600 (1.2%) were called active. This is one part of a sample in which actives are shown more often than they occur.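 Rule for the calls: active = ratio plate-corrected score three or more library SD toward inhibition, starting fluorescence score within five deviations; inactive = the rest.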
Molecular target: Anoctamin-1 (Mus musculus) (UniProt Q8BHY3)
Experiment: TMEM16A chloride channel inhibitors, primary screen, cell-based, HTS (AID 588511);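 for normalized B-score (activity score, 25-100; higher = stronger inhibition): score derived from kinetic fluorescence span divided by baseline fluorescence per well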
Conditions: HEK293 TMEM16A/YFP iodide influx fluorescence, ionomycin; at 10 µM

Chain of Anoctamin-1 (Mus musculus) (Q8BHY3 whole entry, looked up): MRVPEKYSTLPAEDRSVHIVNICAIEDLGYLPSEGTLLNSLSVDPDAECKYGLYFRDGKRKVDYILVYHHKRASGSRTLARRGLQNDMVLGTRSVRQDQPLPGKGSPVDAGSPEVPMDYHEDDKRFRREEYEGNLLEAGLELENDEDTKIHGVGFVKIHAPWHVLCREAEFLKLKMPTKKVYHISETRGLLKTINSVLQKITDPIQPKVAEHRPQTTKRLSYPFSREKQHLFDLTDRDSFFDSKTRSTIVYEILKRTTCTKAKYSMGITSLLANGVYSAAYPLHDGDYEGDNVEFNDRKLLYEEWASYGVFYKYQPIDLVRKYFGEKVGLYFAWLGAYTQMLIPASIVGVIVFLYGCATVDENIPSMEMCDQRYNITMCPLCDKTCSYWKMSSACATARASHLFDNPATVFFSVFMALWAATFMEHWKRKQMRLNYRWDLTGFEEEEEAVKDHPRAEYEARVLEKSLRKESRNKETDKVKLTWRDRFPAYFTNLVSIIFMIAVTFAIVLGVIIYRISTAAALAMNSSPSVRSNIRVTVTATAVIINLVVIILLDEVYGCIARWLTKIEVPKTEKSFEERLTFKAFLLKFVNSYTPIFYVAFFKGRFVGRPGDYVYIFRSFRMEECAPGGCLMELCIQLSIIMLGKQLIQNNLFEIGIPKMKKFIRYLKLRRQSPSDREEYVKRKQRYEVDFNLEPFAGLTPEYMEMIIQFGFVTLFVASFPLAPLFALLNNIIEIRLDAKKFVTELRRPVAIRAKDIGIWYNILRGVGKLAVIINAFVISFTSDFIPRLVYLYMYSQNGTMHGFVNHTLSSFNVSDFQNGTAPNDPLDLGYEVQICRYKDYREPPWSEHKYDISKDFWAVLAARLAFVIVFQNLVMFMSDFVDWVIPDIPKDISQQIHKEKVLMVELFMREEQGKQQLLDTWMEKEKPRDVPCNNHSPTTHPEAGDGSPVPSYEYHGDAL

SMILES	normalized B-score (activity score, 25-100; higher = stronger inhibition)
O=C(Nc1cccc(Cl)c1Cl)c1ccccc1NC(=O)C1CC=CCC1C(=O)O (stereo not given)	inactive
Cc1ccc(CSc2nc(-c3ccccc3)c(C#N)c(=O)[nH]2)cc1	100 (active)
Clc1ccc(-c2nc3ccccn3c2CN2CCSCC2)cc1	inactive
C=CCC(CC=C)(C(N)=O)c1ccccc1	inactive
COc1ccc2oc(C(=O)NCC(Cc3ccccc3)N(C)C)c(C)c2c1 (stereo not given)	inactive
CNC(=O)c1[nH]cnc1C(=O)N[C@@H](CC(C)C)C(=O)OC(C)(C)C	inactive
CSc1nc2nc3c(c(=O)n2[nH]1)CCC3	inactive
Cc1cc(=O)oc2c3c(cc(OCC(=O)N[C@H](C(=O)O)c4ccccc4)c12)OC(C)(C)CC3	inactive
COCCn1c(=O)[nH]c(=O)c2cc(C(=O)c3cc(OC)ccc3O)cnc21	inactive
Cc1c(C)c2c(OCC(=O)N[C@@H](C(=O)O)c3ccccc3)cc3c(c2oc1=O)CCC(C)(C)O3	100 (active)
COc1ccc(CN2CCNC(=O)C2CC(=O)N(C)Cc2ccccn2)cc1OC (stereo not given)	inactive
CC(C)CCNC(=O)CC1C(=O)N(Cc2ccccc2)C(C)c2nc3ccccc3n21 (stereo not given)	inactive
COc1ccc(Cl)cc1NC(=O)CN(C)C(=O)c1cc2ccccc2cc1OC	inactive
O=C(COC(=O)[C@H](Cc1ccccc1)NC(=O)c1cccs1)Nc1cc(F)ccc1F	inactive
CCCCCCOC(=O)NCC(O)c1ccccc1 (stereo not given)	inactive
CCCCCCCCCCCCN1C(=O)CSC1c1cccnc1 (stereo not given)	25 (active)
COc1ccc(C(=O)N2CCCCC2C(=O)Nc2ccc(-n3nc(C)cc3C)cc2)o1 (stereo not given)	inactive
CC1CC(C)(C)n2c(O)c(N=NC(N)=S)c3cccc1c32 (stereo not given)	inactive
Cc1cccc(-c2nc(CS(=O)CC(=O)NC(C)CCc3ccccc3)c(C)o2)c1 (stereo not given)	inactive
CCOc1cc(/C=C2/C(=N)N3OC(C)=CC3=NC2=O)ccc1OC	inactive
O=C(/C=C/Nc1ccc(S(=O)(=O)Nc2cnc3ccccc3n2)cc1)c1cccnc1	inactive
Cc1ccc(C)c(N2CCN(C(=O)CCCCn3c(=O)[nH]c4ccccc4c3=O)CC2)c1	25 (active)
O=c1ccc2cc(S(=O)(=O)NCCCc3ccccc3)ccc2[nH]1	inactive
CCOc1ncccc1C(=O)N(C)CC(=O)Nc1ccc(F)cc1	inactive
COc1cc(NC(=O)c2ccccc2NS(=O)(=O)c2ccc(Cl)s2)cc(OC)c1	100 (active)
CCCOc1ccc(C2=CSC3=NCCN23)cc1Cl	inactive
COc1ccc(CC(=O)Nc2nc(-c3ccc(F)c(F)c3)cs2)cc1OC	25 (active)
CCCCNC(=O)C1CCC(=O)N1CCc1ccccc1 (stereo not given)	inactive
C=CCNC(=O)C1CC2c3ccccc3C1c1ccccc12 (stereo not given)	inactive
CCOC(=O)c1cc(NC(=O)c2ccc(Cl)cc2)c(=O)oc1-c1ccccc1	inactive
